# Data: patent US20150023943, “REF Nuclease for Site-Specific REF-Mediated DNA Cleavage” (Wisconsin Alumni Research Foundation, published 2015)
# Target: T1, φW39 ΔN59 Ref (Bacteriophage phi W39)
# T1 chain: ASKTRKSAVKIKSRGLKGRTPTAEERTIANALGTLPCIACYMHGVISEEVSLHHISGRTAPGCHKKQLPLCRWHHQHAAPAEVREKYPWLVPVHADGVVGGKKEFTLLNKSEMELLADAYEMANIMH
# Assay: FP; Kd value only in FIG. 6C; 15 mM Mg acetate, pH 8.5, 25 C
# Conditions: tags: expressed from pET21A with NdeI start Met; label: 5'-6FAM; ssDNA
# Description: Ref proteins at 0.5-10,000 nM were incubated with 2 nM AJM25 71mer ssDNA or AJM25 annealed with AJG52 71mer to make a linear 71 bp dsDNA substrate in 25 mM Tris-acetate (pH 8.5), 3 mM potassium glutamate, 15 mM magnesium acetate, and 5% w/v glycerol at room temperature for 15 minutes. Fluorescence anisotropy (FA) was measured at 25° C., using a Tecan Infinite M1000 instrument with 470-nm excitation and 535-nm emission wavelengths for at least three replicates. The average FA values were plotted with one standard deviation of the mean shown as error. Prism software was used to convert FA values to the percent of DNA bound and apparent dissociation constants were determined using one-site, specific binding with Hill coefficient.
row,Sequence,binding signal
1,CAGAAGTAAGTTGGCCGCAGTGTTATCACTCATGGTTATGGCAGCACTGCATAATTCTCTTACTGTCATGC,40 fold reduction in affinity
